G9a block: qHTS Assay for Inhibitors of Histone Lysine Methyltransferase G9a | Histone-lysine N-methyltransferase EHMT2 (Homo sapiens), Q96KQ7 | G9a H3K9 monomethylation, AlphaScreen, 2 h | Potency, µM (top dose mostly 102 µM), usual class: inhibitors | 350,000 compounds, 8.8% hits | AID 504332, 2011; also: nearly all actives have a fitted effect of over 75% in size
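Signal arises when biotinylated H3K9 peptide, once monomethylated, bridges streptavidin donor and antibody-captured acceptor beads. Enzyme at 20 nM was preincubated 15 min with test compounds; peptide 500 nM and SAM 20 uM then reacted for 2 h.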
HP1b chromo inh: HTS for Inhibitors of HP1-beta Chromodomain Interactions with Methylated Histone Tails; AlphaScreen HP1-beta / biotin-H3K9me3 peptide binding; Potency, µM (top dose mostly 114 µM), hits mostly inhibitors; Chromobox protein homolog 1 (Homo sapiens), P83916; AID 540317, 2011; 390,000 compounds, 0.56% hits; also: nearly all actives have a fitted effect of over 70% in size
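Compound inhibition of the preformed complex between 50 nM HP1-beta and 50 nM biotinylated H3K9me3 peptide was read by AlphaScreen. Buffer was PBS pH 7.4 with 0.01% Tween-20. Incubations ran 30 min at room temperature, with 10 ug/mL donor/acceptor beads.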
Sfp PPTase inh: qHTS Assay for Inhibitors of Bacillus subtilis Sfp phosphopantetheinyl transferase (PPTase) | Potency, µM, actives largely listed as inhibitors | Biochemical Sfp PPTase activity, qHTS | 310,000 compounds, 3.5% hits;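 also: the enzyme is Sfp with the accession as filed and its product quenches rhodamine fluorescence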
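Fluorescence-quenching assay with 15 nM Sfp, 5 uM rhodamine-CoA and 12.5 uM BHQ-2-labelled ybbR peptide in pH 7.6 Hepes/MgCl2 buffer. Enzyme was pre-incubated with compound for 15 min at room temperature. Rate was taken from the 30-min fluorescence change (525/598 nm).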
L3MBTL1 block: qHTS Assay for the Inhibitors of L3MBTL1; Lethal(3)malignant brain tumor-like protein 1 (Homo sapiens), Q9Y468; AlphaScreen L3MBTL1–H3K9me1 peptide binding; Potency, µM (top dose mostly 57.1 µM), usual class: inhibitors; 230,000 compounds, 0.66% hits; also: nearly all actives have a fitted effect of over 60% in size
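First, the protein-peptide complex forms for 30 min at room temperature (L3MBTL1 50 nM, biotinylated H3K9me1 peptide 75 nM). Next, compounds are pin-transferred and incubated 30 min. Finally, AlphaScreen beads are added and read after 30 min.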
JMJD2A Tudor inh: qHTS Assay for Inhibitors of JMJD2A-Tudor Domain. Potency, µM (doses to about 114 µM), actives largely listed as inhibitors. 390,000 compounds, 4.4% hits. AlphaScreen JMJD2A-Tudor / H3K4me3 peptide binding; also: nearly all actives have a fitted effect of over 50% in size
Target sequence (O75164 whole entry, looked up, the tested form may be a part): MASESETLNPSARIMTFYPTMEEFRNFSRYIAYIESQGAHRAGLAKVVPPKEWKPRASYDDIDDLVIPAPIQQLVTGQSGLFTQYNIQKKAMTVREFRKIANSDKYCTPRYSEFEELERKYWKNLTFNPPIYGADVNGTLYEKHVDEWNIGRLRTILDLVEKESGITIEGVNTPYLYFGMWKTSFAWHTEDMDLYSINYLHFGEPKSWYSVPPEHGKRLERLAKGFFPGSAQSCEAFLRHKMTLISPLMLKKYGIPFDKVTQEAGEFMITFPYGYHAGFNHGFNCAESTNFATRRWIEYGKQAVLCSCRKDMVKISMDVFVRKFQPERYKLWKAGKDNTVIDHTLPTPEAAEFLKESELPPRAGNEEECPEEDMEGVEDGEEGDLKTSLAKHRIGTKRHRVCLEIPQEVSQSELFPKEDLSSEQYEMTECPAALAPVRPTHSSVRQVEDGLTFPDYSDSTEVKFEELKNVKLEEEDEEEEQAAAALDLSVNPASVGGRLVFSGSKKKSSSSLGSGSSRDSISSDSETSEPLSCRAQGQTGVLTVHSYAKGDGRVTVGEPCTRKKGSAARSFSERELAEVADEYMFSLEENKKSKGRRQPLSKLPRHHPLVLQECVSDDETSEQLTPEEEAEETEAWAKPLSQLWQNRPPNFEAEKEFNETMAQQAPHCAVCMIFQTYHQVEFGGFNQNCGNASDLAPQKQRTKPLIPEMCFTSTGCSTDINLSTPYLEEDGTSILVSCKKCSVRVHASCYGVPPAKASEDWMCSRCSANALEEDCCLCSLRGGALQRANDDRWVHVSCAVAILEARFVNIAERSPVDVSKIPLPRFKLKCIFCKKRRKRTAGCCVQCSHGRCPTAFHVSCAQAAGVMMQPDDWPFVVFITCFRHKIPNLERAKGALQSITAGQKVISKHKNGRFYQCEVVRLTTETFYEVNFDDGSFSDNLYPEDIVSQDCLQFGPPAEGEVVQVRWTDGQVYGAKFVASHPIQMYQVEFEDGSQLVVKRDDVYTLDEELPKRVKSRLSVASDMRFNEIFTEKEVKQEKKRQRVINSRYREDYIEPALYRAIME
BAZ2B inh: qHTS Assay for Inhibitors of BAZ2B | Bromodomain adjacent to zinc finger domain protein 2B (Homo sapiens), Q9UIF8 | AlphaScreen BAZ2B-H3K14Ac peptide displacement | Potency, µM (series often up to 114 µM), usual class: inhibitors | 360,000 compounds, 4.4% hits | AID 504333, 2011; also: nearly all actives have a fitted effect of over 60% in size
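BAZ2B (50 nM) with biotin-H3(5-23)K14Ac peptide (50 nM) in PBS pH 7.4, 0.01% Tween-20, preformed 30 min, then compound 30 min at room temperature; top concentration 110uM. AlphaScreen streptavidin donor/nickel chelate acceptor beads (10 ug/mL final), 20 min dark, signal read.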
Large screens that a line does not name were inactive. Rows were chosen to be rich in hits. Some 12% of all compounds tested hit in one or more screens of this group. Calls follow the shape of the dose curve; as a rule, active = well fitted curve in the direction sought with a large enough effect; inconclusive = small, poorly fitted or top-dose-only effect, or another doubt; inactive = no such curve, though single readings can be large; an effect the other way counts as inactive or inconclusive.

Cc1cc2c(s1)c1cnn(Cc3ccc(F)c(C)c3)c(=O)c1n2C	none (no result: G9a block, HP1b chromo inh, Sfp PPTase inh, L3MBTL1 block, BAZ2B inh)
CCCCn1c(SCC(=O)c2cc(OC)ccc2OC)nc2cc(S(N)(=O)=O)ccc21	G9a block inconclusive
N[C@H](C(=O)O)[C@@H]1[C@@H](C(=O)O)C1(F)F	Sfp PPTase inh 89µM (no result: HP1b chromo inh, L3MBTL1 block, JMJD2A Tudor inh, BAZ2B inh)
O=[N+]([O-])c1cccc2nc3ccccc3c(NCCCn3ccnc3[N+](=O)[O-])c12	none (no result: G9a block, Sfp PPTase inh, L3MBTL1 block, BAZ2B inh)
Cc1cccc(-c2csc3ncnc(Sc4nnnn4C)c23)c1	none (no result: G9a block, HP1b chromo inh, Sfp PPTase inh, L3MBTL1 block, BAZ2B inh)
CSc1cccc(NC(=S)N2CCCN(Cc3cccc(Cl)c3)C2)c1	JMJD2A Tudor inh inconclusive, BAZ2B inh 25.1µM (no result: L3MBTL1 block)
CCOC(=O)c1ccccc1NC(=O)CSc1nccn1C	none
O=C(CSc1nnnn1-c1ccccc1)N1CCCc2ccccc21	none (no result: L3MBTL1 block)
Cc1ccc(C)c(Nc2nn3c(=O)c4ccc(C(=O)NCc5ccccc5)cc4nc3s2)c1	none (no result: Sfp PPTase inh, L3MBTL1 block)
CCC(=O)N[C@@H]1CC(C(C)(C)NC(=O)CC)CC=C1C (stereo not given in full)	JMJD2A Tudor inh 50.1µM
O=C(C1CCN(S(=O)(=O)c2cccc3nsnc23)CC1)N1CC=C(c2ccccc2)CC1	BAZ2B inh inconclusive
COc1ccc(CCCc2n[nH]c(=S)o2)cc1	G9a block inconclusive, BAZ2B inh inconclusive (no result: L3MBTL1 block)
COc1cc(OC)c2c(-c3ccccc3)cc(=O)oc2c1C(CCN1CCOCC1)c1ccc2c(c1)OCO2 (stereo not given)	HP1b chromo inh inconclusive, Sfp PPTase inh inconclusive, JMJD2A Tudor inh 31.6µM (no result: BAZ2B inh)
CCOC(=O)C1=C(CSc2nc(C)ccc2C#N)OC(N)=C(C#N)C1c1cccc(OC)c1OC (stereo not given)	G9a block 7.1µM, Sfp PPTase inh 14µM, JMJD2A Tudor inh inconclusive, BAZ2B inh 56µM
Cc1ccc(S(=O)(=O)N2CCC(C(=O)Nc3ccc(N4CCOCC4)cc3)CC2)cc1C	G9a block 15.8µM (no result: Sfp PPTase inh)
O=C1c2ccccc2C(Cc2ccnc(F)c2)(Cc2ccnc(F)c2)c2ccccc21	none (no result: G9a block, HP1b chromo inh, L3MBTL1 block, JMJD2A Tudor inh, BAZ2B inh)
O=C(O)CNS(=O)(=O)c1cccc2nsnc12	JMJD2A Tudor inh 14µM (no result: L3MBTL1 block)
CCN(c1ccccc1)S(=O)(=O)c1cc(C(=O)OC(C)C(=O)Nc2ccc3c(c2)OCCO3)ccc1C (stereo not given)	G9a block 39.8µM, JMJD2A Tudor inh inconclusive, BAZ2B inh inconclusive
Oc1c(Br)cc(Br)cc1/C=N/n1c(-c2ccccc2)n[nH]c1=S	HP1b chromo inh inconclusive, Sfp PPTase inh inconclusive, JMJD2A Tudor inh 39.8µM, BAZ2B inh inconclusive
CC(=O)OCCN(C)c1cc(SC(C)C)c2nonc2c1[N+](=O)[O-]	G9a block 50µM, JMJD2A Tudor inh inconclusive, BAZ2B inh inconclusive
COc1cccc(CC(O)CC2c3c(cc4c(c3OC)OCO4)CCN2C)c1 (stereo not given)	none (no result: G9a block, Sfp PPTase inh, L3MBTL1 block, BAZ2B inh)
O=C(COC(=O)Cc1ccccc1F)Nc1ccc(Cl)cn1	JMJD2A Tudor inh 20µM (no result: L3MBTL1 block)
CCc1ccc2nc(N(CCN(C)C)C(=O)c3ccc4ccccc4c3)sc2c1	G9a block 79µM, Sfp PPTase inh inconclusive, JMJD2A Tudor inh inconclusive, BAZ2B inh inconclusive (no result: L3MBTL1 block)
O=C(c1ccccc1)c1cc2ccc(O)cc2oc1=O	none
O=C(O)c1ccc(Nc2nc(-c3ccccc3)nc3ccccc23)cc1	G9a block inconclusive, JMJD2A Tudor inh 40µM (no result: L3MBTL1 block)
COc1ccc(-n2cnnc2SCC(=O)c2cc(C)n(Cc3cccs3)c2C)cc1	G9a block inconclusive, JMJD2A Tudor inh inconclusive (no result: BAZ2B inh)
CCOc1ccccc1C(=O)Nc1ccc(S(=O)(=O)Nc2onc(C)c2C)cc1	none (no result: Sfp PPTase inh, L3MBTL1 block)
CC(C)c1cc(C(C)C)c(S(=O)(=O)Nc2cccc3cccnc23)c(C(C)C)c1	none (no result: G9a block, HP1b chromo inh, L3MBTL1 block, BAZ2B inh)
COc1ccc(OC)c(/C=N/N=C2\SCC(=O)N2Cc2ccco2)c1	Sfp PPTase inh 56µM
O=C(Nc1cc(S(=O)(=O)N2CCOCC2)ccc1N1CCOCC1)c1cccs1	JMJD2A Tudor inh 89µM (no result: Sfp PPTase inh)
O=C(NCCc1csc(-c2cccc(F)c2)n1)C(=O)Nc1cc(F)ccc1F	none (no result: Sfp PPTase inh, L3MBTL1 block)
